# Screening data as filed in PubChem BioAssay.
# The list is not random: actives were taken first. Their share in the collection is about 1.7%.
# MRP resist rev: reversal of MRP1-mediated doxorubicin resistance, primary screen, H69AR cells, doxorubicin co-treatment; H69AR cells + 2 uM doxorubicin, CellTiter-Glo, 72 h; differential viability (reversal), % at 10 µM; 85,000 compounds, 0.04% hits; AID 602, 2007;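 active = viability drop by adding the cancer drug above about 55%, with treated viability meeting a 40% cutoff, limit read from the data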;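 also: viability without doxorubicin minus viability with 2 µM doxorubicin for each compound; larger differential means the compound sensitizes cells more to doxorubicin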
# GALR2 blocker: GALR2 antagonists in receptor-expressing cells, primary screen; inhibition, % at 4 µM; antagonist mode; 140,000 compounds, 0.39% hits; AID 828, 2007; in the data active = inhibition above about 27%;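 also: cells stimulated with galanin 1-16 at roughly its EC80; 0% = agonist challenge control and 100% = basal control without agonist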
# Target sequence (O43603 whole entry, looked up): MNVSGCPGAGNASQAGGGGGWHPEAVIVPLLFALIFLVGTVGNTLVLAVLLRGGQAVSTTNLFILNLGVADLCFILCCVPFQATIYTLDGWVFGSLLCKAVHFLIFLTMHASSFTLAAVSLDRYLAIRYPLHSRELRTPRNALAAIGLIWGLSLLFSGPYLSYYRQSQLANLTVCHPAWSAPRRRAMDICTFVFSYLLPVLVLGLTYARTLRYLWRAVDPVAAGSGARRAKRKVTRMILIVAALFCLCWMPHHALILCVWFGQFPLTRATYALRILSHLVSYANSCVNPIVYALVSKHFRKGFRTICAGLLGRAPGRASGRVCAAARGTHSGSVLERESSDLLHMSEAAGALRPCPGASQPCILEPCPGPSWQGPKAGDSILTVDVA
# MRP-1 activ: H69AR viability gain despite doxorubicin, primary screen, MRP-1 activator project, H69AR cells, CellTiter-Glo. viability increase, % at 10 µM. viability rescue. AID 799, 2007. 140,000 compounds, 0.61% hits;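 active = viability gain under doxorubicin at or above a set limit, the compound median plus 3 SD, cut at about 4.7% in these data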;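 also: MRP-1 overexpressing cells given doxorubicin 25 µM after compound pretreatment; 18-22 h compound pretreatment then 72 h with doxorubicin before readout; 0% = doxorubicin-only wells and 100% = vehicle-treated cells without doxorubicin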
# S1P2 agonist: S1P2 receptor agonists, primary screen, cell-based; S1P2-expressing cell line, agonist reporter read-out; activation, % at 4.5 µM; 97,000 compounds, 0.46% hits; AID 729, 2007; in the data active = activation above about 16%;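 also: 0% = vehicle low control and 100% = maximal reference agonist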
# S1P2 blocker: human S1P2 receptor antagonists, primary screen, cell-based | cell-based S1P2 antagonist assay, inhibition at 5 uM | inhibition, % at 5 µM | 97,000 compounds, 0.21% hits | AID 736, 2007; in the data active = inhibition above about 45%;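 also: CRE beta-lactamase reporter cells expressing human S1P2 stimulated with S1P; 0% = agonist at EC80 alone and 100% = agonist plus reference antagonist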
# GALR2 ag: GALR2 receptor agonists, primary screen, cell-based. activation, % (no concentration beside the values). Galanin receptor type 2 (Homo sapiens), O43603. 140,000 compounds, 0.48% hits. GALR2-expressing cells, agonist activation read-out; in the data active = activation above about 5%, passing the limit was not always enough;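 also: 0% = vehicle buffer wells and 100% = reference agonist at full effect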
# GALR2 agon conf: GALR2 agonists, retest of hits, confirmation, cell-based | 460 compounds, 10% hits | AID 864, 2007 | activation, % at 5.6 µM | GALR2-expressing cells, agonist activation | shares compounds with GALR2 ag; in the data active = activation above about 8.4%;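 also: 0% = buffer-only vehicle wells and 100% = full reference agonist response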
# BLA act counter: activators of NFAT-driven beta-lactamase reporter, confirmation, counter-screen for GALR2 agonist project, CHO NFAT-bla cells, FRET readout; AID 865, 2007; shares compounds with GALR2 ag; 460 compounds, 10% hits; activation, % at 5.6 µM; beta-lactamase FRET activation;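 active = activation above the screen-wide mean activation plus 3 SD, cut at about 8% in these data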;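 also: 0% = DMSO with PBS wells and 100% = thapsigargin positive control wells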
# Numbers without * were called inactive; / = no result shown.
SMILES,MRP resist rev,GALR2 blocker,MRP-1 activ,S1P2 agonist,S1P2 blocker,GALR2 ag,GALR2 agon conf,BLA act counter
O=C(NCCC1=CCCCC1)C1CCN(C(=O)c2ccc(Br)cc2)CC1,/,-3,0,/,/,0,/,/
CCc1cc(=O)oc2c(CN3CCN(C)CC3)c(O)c(Cl)cc12,9,-22,1,11,-39,12*,1,3
Cc1nn2cc(-c3ccc(Cl)cc3)nc2s1,1,6,0,-5,26,10,0,-2
COc1ccc(-c2cnnn2-c2ccc(NC(=O)c3ccco3)cc2)cc1OC,/,7,-3,7,-33,20*,0,-1
CC12CCC(C(=O)Nc3ccccc3Cl)(C(Br)C1=O)C2(C)C (configuration not stated),/,5,-1,/,/,-2,/,/
COc1ccc(-c2csc(N3C(=O)CNC3=S)n2)cc1,/,2,3,/,/,-1,/,/
CC(=O)c1c(C)[nH]c(C(=O)COc2ccc(C#N)cc2)c1C,-2,8,-2,-7,8,-1,/,/
Nc1c(C(=O)c2ccc(Cl)cc2)sc2c1c(=O)[nH]c(=O)n2-c1ccccc1,/,-15,-1,/,/,22*,6,4
Nc1c(C(=O)c2ccccc2)sc2snc(SCC(=O)c3ccccc3)c12,/,0,0,-8,15,79*,-2,-3
O=C(NCc1nnc2c3ccccc3c(-c3ccccc3)nn12)c1ccccc1Cl,/,-15,0,/,/,1,/,/
CC1CCN(S(=O)(=O)c2cn(CC(=O)N3CC(C)CC(C)C3)c(=O)c3ccccc23)CC1 (configuration not stated),/,13,-2,/,/,-3,/,/
O=C(Cc1ccccc1)NC(=S)Nc1cc(C(F)(F)F)ccc1Cl,/,-14,-4,-5,1,8.4*,6,8
COC(=O)CCS(=O)(=O)c1nc(-c2ccccc2)cc(C(F)(F)F)n1,0,8,-2,-2,-11,11,0,2
COc1ccc(-c2nnc3c4ccccc4c(C)nn23)cc1S(=O)(=O)N1CCN(CCO)CC1,10,4,-2,17*,-36,-1,/,/
CCOc1ccccc1N(CC(=O)O)S(=O)(=O)c1ccccc1,-5,-7,4.8*,-3,-26,0,/,/
NC(=O)c1cc2ccc(O)cc2oc1=Nc1ccccc1,/,0,-7,/,/,3,/,/
O=C(CNC(=O)c1ccc(-c2ccccc2)cc1)OCc1c(Cl)cccc1Cl,/,-7,-1,/,/,-2,/,/
CN(C)c1nc(-c2ccccc2)cc(C(F)(F)F)c1C#N,/,3,-2,0,-5,10,4,6
COc1ccc(-c2cnnn2-c2ccc(NC(=O)c3ccc(S(=O)(=O)N4CCCCC4)cc3)cc2)cc1OC,/,4,-2,/,/,4,/,/
Cc1cc(C)c2nc(NNC(=O)c3ccc(S(=O)(=O)N4CC(C)CC(C)C4)cc3)sc2c1 (configuration not stated),/,11,-4,/,/,44*,14*,2
CC(=O)c1cc(C)ccc1OC(=O)c1ccco1,19,6,1,-2,11,11*,-1,2
COc1ccc(NS(=O)(=O)c2ccc(S(=O)(=O)N3CCCC3)cc2)cc1,7,-12,0,-3,-2,15*,-1,0
COc1ccc(-c2ccc3c(N)c(C(=O)c4ccc(OC)c(OC)c4)sc3n2)cc1,/,10,-3,-4,31,-2,/,/
O=C(Nc1ccccc1C(F)(F)F)N1CCC(n2c(=O)[nH]c3ccccc32)CC1,/,8,-4,-9,-10,-2,/,/
Cc1csc(-c2cnn(-c3ccccc3)c2NC(=O)c2cccc(C(F)(F)F)c2)n1,/,0,-2,-5,5,-1,/,/
SMILES,MRP resist rev,GALR2 blocker,MRP-1 activ,S1P2 agonist,S1P2 blocker,GALR2 ag,GALR2 agon conf,BLA act counter
Clc1ccc(OCc2nnnn2-c2ccccc2)cc1,/,15,7.3*,/,/,-1,/,/
Cc1cc2c3c(c1)C(C)(c1ccccc1)CC(C)(C)N3C(=O)C21C(C#N)=C(N)OC2=C1C(=O)CC(C)(C)C2 (configuration not stated),-28,-26,-5,1,-14,18*,8,15*
Cc1cccc(NC(=O)C2CCCN(S(=O)(=O)c3cccc4nsnc34)C2)n1 (configuration not stated),-2,-10,1,-1,11,11*,-1,-1
O=C(Cn1c(=O)oc2cc(S(=O)(=O)N3CCCCCC3)ccc21)NC1CCCCCCC1,1,13,-5,-5,3,-3,/,/
COc1ccc(-c2n[nH]c(C)c2-c2cc(OC)ccc2O)cc1,7,-10,-1,-3,-5,9,0,1
Cc1ccc(CNC(=O)c2ccc3nc4[nH]c5ccccc5c4nc3c2)cc1,/,5,-5,/,/,14*,8.7*,6
COc1ccc(Cc2nc(C(=O)Nc3ccc(OC)cc3)cs2)cc1,13,-5,0,-6,0,27*,-2,-4
Cc1cc(C)c2nc(NNC(=O)c3ccc(S(=O)(=O)N4CCCC(C)C4)cc3)sc2c1 (configuration not stated),/,16,-5,/,/,18*,8.2*,-2
CC1=NN(C(N)=S)C(=O)C1N=Nc1ccc(C)cc1C (configuration not stated),/,-6,-2,-2,-7,0,/,/
O=C(Cc1cc(=O)oc2cc(O)ccc12)NCC1CCC(C(=O)O)CC1 (configuration not stated),-6,0,0,4,-4,9,1,3
CCCCCOc1ccc(OC(=O)c2ccncc2)cc1,-29,-3,-1,-13,19,-1,/,/
CCOC(=O)CC(=O)CSc1nc2c(c(C)c1C#N)CCC2,-10,12,-7,-6,23,-1,/,/
COCCCNC(=O)c1c(N)n(-c2cccc(S(N)(=O)=O)c2)c2nc3ccccc3nc12,6,0,-5,11,-15,3,/,/
COc1ccc(OCC(=O)Nc2sc3c(c2C(=O)NCC2CCCO2)CCC3)cc1 (configuration not stated),/,-4,-1,-7,18,1,/,/
CC(=O)N(c1ccccc1)c1nc(/C=C/C(=O)Nc2c(C)cc(C)cc2C)cs1,/,12,0,/,/,0,/,/
C(=C\c1ccccc1)/CSc1nnc(-c2ccncc2)n1Cc1ccco1,17,-1,-5,/,/,-1,/,/
Cc1ccc(S(=O)(=O)Nc2ccc(Cl)cc2)cc1NC(=O)c1cc2c(s1)CCCC2,/,4,-1,/,/,-1,/,/
